We go through six compounds from PubChem BioAssay (EPA / NIEHS).

Test [1] in a line: TOX21_p53_BLA_p2_viability: Viability Assessment in the Tox21 HCT-116 p53 Agonism Beta-lactamase Assay, Phase 2 (AID 2283591).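 Note: actives lower the ATP signal meaning cytotoxicity.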 The method, boiled down: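 HCT116 p53-bla cells, 4000/well, dosed after 5 h plating (217-fold dilution of DMSO stocks) and incubated 16 h at 37C. Viability taken as cellular ATP by CellTiter-Glo luminescence after 30 min RT; signal loss marks cytotoxicity.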

Test [2] deals with Cellular tumor antigen p53 (Homo sapiens) (UniProt P04637). Kind of test: TOX21_p53_BLA_p2_ratio: Tox21 HCT-116 p53 Agonism Beta-lactamase Assay, Ratio, Phase 2 (AID 2283592). The method, boiled down:
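An inducible beta-lactamase reporter in HCT116 cells signals p53 pathway activation. After 16 h chemical exposure at 37C, cells load CCF4-AM substrate for 2 h at room temperature; activity is the cleaved/uncleaved emission ratio relative to DMSO.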

Test [3] can be described thus: TOX21_p53_BLA_p3_viability: Viability Assessment in the Tox21 HCT-116 p53 Agonism Beta-lactamase Assay, Phase 3 (AID 2283593).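 Note: cells exposed to compound for 16 h before reading.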 The essentials: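 HCT116 cells, 4000/well, dosed 5 h after plating by pin transfer (217-fold dilution from DMSO stock) and incubated 16 h at 37C, 5% CO2. Viability read as ATP luminescence with CellTiter-Glo after 30 min at room temperature.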

The target of test [4] is Cellular tumor antigen p53 (Homo sapiens) (UniProt P04637). Kind of test: TOX21_p53_BLA_p3_ratio: Tox21 HCT-116 p53 Agonism Beta-lactamase Assay, Ratio, Phase 3 (AID 2283596). The method, boiled down: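 HCT116 p53-bla cells (4000/well) given compound in DMSO (217-fold dilution) after 5 h, incubated 16 h at 37C. CCF4-AM substrate 2 h at room temperature; 460/530 nm emission ratio, gain fitted against DMSO.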

Test [5] in a line: TOX21_p53_BLA_p4_viability: Viability Assessment in the Tox21 HCT-116 p53 Agonism Beta-lactamase Assay, Phase 4 (AID 2283597).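 Note: hits lower the luminescence signal meaning cytotoxicity.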 The essentials: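 Compound exposure of HCT116 cells lasts 16 h at 37C, 5% CO2, with DMSO stocks diluted 217-fold. Cellular ATP is then quantified by CellTiter-Glo luminescence after 30 min at room temperature.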
Test [6] can be described thus: TOX21_p53_BLA_p5_viability: Viability Assessment in the Tox21 HCT-116 p53 Agonism Beta-lactamase Assay, Phase 5 (AID 2283600). The essentials: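 Counter-readout for cytotoxicity: ATP-dependent luminescence from CellTiter-Glo, read in the beta-lactamase wells after 30 min at RT, following a 16 h compound exposure at 37C.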
Test [7] has as its target Cellular tumor antigen p53 (Homo sapiens) (UniProt P04637). Kind of test: TOX21_p53_BLA_p4_ratio: Tox21 HCT-116 p53 Agonism Beta-lactamase Assay, Ratio, Phase 4 (AID 2283601). The essentials: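 HCT-116 p53 beta-lactamase reporter cells (4000/well) preincubated 5 h, then compound (217-fold dilution of DMSO stock) for 16 h at 37C. CCF4-AM substrate added 2 h at room temperature; 460/530 nm emission ratio fitted upward versus DMSO.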

Test [8] shares this target. Kind of test: TOX21_p53_BLA_p5_ratio: Tox21 HCT-116 p53 Agonism Beta-lactamase Assay, Ratio, Phase 5 (AID 2283599). The method, boiled down: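 HCT-116 p53-bla cells (4000/well) plated 5 h, dosed with compound (217-fold DMSO dilution) for 16 h at 37 C; CCF4-AM substrate 2 h at room temperature. Activity is the 460/530 nm emission ratio (405 nm excitation), fitted in gain-of-signal direction versus DMSO.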

Test [9] is described as follows: CCTE_Deisenroth_H295R-HTRF_384WELL_ESTRADIOL: CCTE's H295R-HTRF Assay Evaluation of Estradiol Concentration, Deisenroth Lab (AID 2284361; active = hit-call score of the fitted dose curve at least 0.9, where 1 is the maximum; inactive = score below 0.9). The note with it: actives raise or lower the signal. The essentials: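 H295R cells exposed 48 h to chemicals at 0.001 - 100 uM final (nine points, triplicate); estradiol in conditioned medium measured by HTRF immunoassay, fitted bidirectionally versus DMSO. Viability by CellTiter-Glo on same plates.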

A short description of test [10]: CCTE_Deisenroth_H295R-HTRF_384WELL_TESTOSTERONE: CCTE's H295R-HTRF Assay Evaluation of Testosterone Concentration, Deisenroth Lab (AID 2284373; active = hit-call score of the fitted dose curve at least 0.9, where 1 is the maximum; inactive = score below 0.9). The note with it: actives raise or lower the signal. The method, boiled down: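 Testosterone secreted into medium was quantified by direct HTRF immunoassay after a 48 h treatment of H295R adrenocortical cells (nine concentrations, 0.001–100 uM final). Gain or loss fitted relative to DMSO; CellTiter-Glo viability read on same plates.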
Background: In TR-FRET formats the signal depends on donor and acceptor labels being close together.

Test [11] can be described thus: CCTE_Deisenroth_H295R-HTRF_384WELL_CTOX: Cytotoxicity Assessment in CCTE's H295R-HTRF Assay, Deisenroth Lab (AID 2284380). The essentials:
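H295R adrenocortical carcinoma cells plated 24 h, then exposed 48 h to nine-point series 0.001–100 uM final, triplicate, n=5. ATP measured by CellTiter-Glo 2.0 luminescence on same plates after medium collection; loss versus DMSO.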

Inconclusive results are not listed. Calls of active or inactive are those of the source. Rule for the calls, unless noted: active = hit-call score of the fitted dose curve at least 0.9, where 1 is the maximum; inconclusive = response in the unintended direction; inactive = score below 0.9.

Sequence of Cellular tumor antigen p53 (Homo sapiens) (P04637 whole entry, looked up): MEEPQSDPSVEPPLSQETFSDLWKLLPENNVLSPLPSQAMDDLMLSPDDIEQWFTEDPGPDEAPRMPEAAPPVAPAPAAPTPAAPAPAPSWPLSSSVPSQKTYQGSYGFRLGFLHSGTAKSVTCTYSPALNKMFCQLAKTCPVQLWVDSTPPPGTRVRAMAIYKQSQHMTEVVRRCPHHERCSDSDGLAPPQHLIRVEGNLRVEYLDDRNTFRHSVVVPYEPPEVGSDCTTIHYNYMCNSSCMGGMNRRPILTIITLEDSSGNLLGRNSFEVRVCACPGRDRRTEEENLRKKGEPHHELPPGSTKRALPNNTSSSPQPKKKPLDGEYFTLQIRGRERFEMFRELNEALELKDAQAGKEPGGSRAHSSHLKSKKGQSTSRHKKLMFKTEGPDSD

The term AC50 denotes the midpoint of the concentration-response curve, whichever way the signal moves. `CN1CCN=C(c2ccccc2)c2cc(Cl)ccc21`: the compound was classed as inactive in test [1], in test [3], in [4] and in test [5]. Moreover, the AC50 in test [2] is 0.000141 µM (active); in test [6], 0.000386 µM (active); in [7] it was 0.0267 nM (active).

As to `COc1cc(N)c(Cl)cc1C(=O)NC1CN2CCC1CC2` (centres undefined), the compound was called inactive in test [1], in test [2], in test [3], in test [4], in test [5] and in [7].

For the compound `CCCCC#N`, the outcome in [1], in test [2], in [3], in test [4], in test [5] and in test [6] was inactive. Besides, in [7], the result was inactive.

With `C[C@@H]1CC[C@@]2(OC1)O[C@H]1[C@@H](O)[C@H]3[C@@H]4CC[C@H]5C[C@@H](O[C@@H]6O[C@H](CO)[C@H](O[C@@H]7O[C@H](CO)[C@@H](O)[C@H](O[C@@H]8OC[C@@H](O)[C@H](O)[C@H]8O)[C@H]7O[C@@H]7O[C@H](CO)[C@@H](O)[C@H](O[C@@H]8O[C@H](CO)[C@@H](O)[C@H](O)[C@H]8O)[C@H]7O)[C@H](O)[C@H]6O)[C@H](O)C[C@]5(C)[C@H]4CC[C@]3(C)[C@H]1[C@@H]2C`, the AC50 in [1] is 19 µM (active); in test [2], 39.1 µM (active); in [3], 48.5 µM (active); in test [4], 81.5 µM (active); in [5] it was 18.7 µM (active); in [8], 69.7 µM (active). For the same compound, the AC50 in [6] is 33.3 µM (active); in test [9], 88.2 µM (active); in test [10], 2.93 µM (active); in [11], 6.26 µM (active).

Take `O=C/C=C/c1ccco1`: the outcome in test [1], in [2], in test [3], in test [4], in test [5] and in [6] was inactive. For the same compound, in test [7], the outcome was inactive.

On to `CC(C)OC(=O)Cc1ccccc1`, for which the outcome in test [1], in test [2], in test [3], in test [4], in test [5] and in test [8] was inactive. The outcome in [7] was inactive.
